According to PubChem BioAssay (NCI):
Compounds without any hit were thinned out: in the full panel of roughly 79,000, 15% have a hit. The source made the active and inactive calls. Cut-off read from the data, not from the text of the source: active = growth inhibition above about 70%; inactive = the rest.

Experiments:
[1] = NCI Yeast Anticancer Drug Screen. Data for the rad52 strain (AID 147);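 note: 0% = growth of vehicle-treated control cultures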; conditions: S. cerevisiae rad52 mutant growth inhibition, active compounds read high
Summary of the method: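 Inhibition of yeast growth, referenced to vehicle controls, was the measured output for a strain with defective DNA damage repair.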

[2] = NCI Yeast Anticancer Drug Screen. Data for the wt1 strain (AID 149);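 note: 0% = growth of vehicle-treated wt1 cultures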; conditions: S. cerevisiae wt1 strain (SPY 50644) growth inhibition, active compounds read high
Summary of the method: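 The wt1 strain was treated with compounds, and growth was compared with vehicle-treated cultures to give inhibition.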

[3] = NCI Yeast Anticancer Drug Screen. Data for the rad50EPP+ strain (AID 151);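 note: 0% = growth of vehicle-treated control cultures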; conditions: S. cerevisiae rad50 mutant strain, active compounds read high
Summary of the method: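 Genetically defined yeast (rad50EPP+, DNA damage repair alteration) is grown with compound, and inhibition of growth is expressed relative to vehicle-treated controls.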

[4] = NCI Yeast Anticancer Drug Screen. Data for the mgt1 strain (AID 153); conditions: S. cerevisiae mgt1 mutant growth inhibition, active compounds read high
Summary of the method: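 In the mgt1 strain, test compounds were added and growth inhibition was determined relative to vehicle-treated controls.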

[5] = NCI Yeast Anticancer Drug Screen. Data for the rad50 strain (AID 155);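 note: 0% = growth of vehicle-only cultures of the same strain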; conditions: S. cerevisiae rad50 strain growth inhibition, active compounds read high
Summary of the method: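 Cells are treated with compound, grown, and their growth is then scored against vehicle-only cultures of the same repair-deficient yeast strain.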

[6] = NCI Yeast Anticancer Drug Screen. Data for the mec2-1 strain (AID 157); conditions: S. cerevisiae mec2-1 strain, active compounds read high
Summary of the method: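 Each compound was tested on mec2-1 yeast, a strain altered in DNA damage repair or cell cycle control. Growth inhibition is reported relative to vehicle.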

[7] = NCI Yeast Anticancer Drug Screen. Data for the rad14 strain (AID 159);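 note: 0% = growth of vehicle-treated control cultures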; conditions: S. cerevisiae rad14 strain growth inhibition, active compounds read high
Summary of the method: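 Readout: yeast growth inhibition, referenced to vehicle-only cultures. Strain bears a defined alteration in DNA damage repair.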

[8] = NCI Yeast Anticancer Drug Screen. Data for the sgs1 mgt1 strain (AID 161);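 note: 0% = growth of cultures given vehicle only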; conditions: S. cerevisiae sgs1 mgt1 strain, active compounds read high
Summary of the method: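 Test agents were incubated with a DNA-repair-mutant yeast strain. Growth was then read and compared against vehicle-treated controls.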

[9] = NCI Yeast Anticancer Drug Screen. Data for the CLN2oe strain (AID 163);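 note: 0% = growth of vehicle-only control cultures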; conditions: S. cerevisiae CLN2oe strain, active compounds read high
Summary of the method: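 First, the altered yeast strain was treated with each compound; second, its growth was measured; finally, inhibition was derived by comparison with vehicle controls.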

[10] = NCI Yeast Anticancer Drug Screen. Data for the cln2 rad14 strain (AID 165);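 note: 0% = growth equal to vehicle treated cultures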; conditions: S. cerevisiae cln2 rad14 strain, active compounds read high
Summary of the method: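 Test compounds were added to cln2 rad14 yeast cultures; inhibition of growth was then determined by comparison with vehicle treatment.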

[11] = NCI Yeast Anticancer Drug Screen. Data for the bub3 strain (AID 167); conditions: S. cerevisiae bub3 mutant strain, active compounds read high
Summary of the method: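 Part of a panel of yeast mutants defective in DNA damage repair or cell cycle regulation. Each strain is grown with compound, and inhibition is calculated relative to solvent-treated cultures.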

[12] = NCI Yeast Anticancer Drug Screen. Data for the wt2 strain (AID 169);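 note: 0% = growth of vehicle-treated yeast cultures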; conditions: S. cerevisiae wt2 strain growth inhibition, active compounds read high
Summary of the method: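 The panel's yeast strains carry defined changes in DNA repair or cell cycle genes. Each strain is grown with compound, and growth loss is scored relative to vehicle.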

[13] = NCI Yeast Anticancer Drug Screen. Data for the mlh1 strain (AID 171);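 note: 0% = growth of vehicle-treated control cultures of the same strain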; conditions: S. cerevisiae mlh1 strain growth inhibition, active compounds read high
Summary of the method: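 Inhibition values reflect reduced yeast growth in the presence of compound, referenced to vehicle controls, using a strain chosen for its alteration in DNA repair or cell cycle control.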

[14] = NCI Yeast Anticancer Drug Screen. Data for the sgs1 strain (AID 173);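 note: 0% = growth of vehicle-only control cultures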; conditions: S. cerevisiae sgs1 mutant, active compounds read high
Summary of the method: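 Vehicle-treated cultures served as reference for growth inhibition of a yeast strain altered in DNA damage repair or cell cycle control after compound exposure.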

[15] = NCI Yeast Anticancer Drug Screen. Data for the mlh1 rad18 strain (AID 175); conditions: S. cerevisiae mlh1 rad18 strain growth inhibition, active compounds read high
Summary of the method: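 Inhibition values reflect reduced growth of mutant yeast versus vehicle-treated controls following compound exposure; the mutations affect DNA damage repair.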

[16] = NCI Yeast Anticancer Drug Screen. Data for the rad18 strain (AID 177); conditions: S. cerevisiae rad18 mutant growth inhibition, active compounds read high
Summary of the method: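 Steps: expose repair-mutant yeast to compound; measure growth; express as inhibition relative to vehicle control.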

[17] = at 5.0 µM (retest, dose inferred, filed as 0.5)
[18] = at 50.0 µM (retest, dose inferred, filed as 5.0)

Measured: growth inhibition

COc1ccc(Br)c(C(=O)Sc2nnnn2-c2cccc(Cl)c2)c1
inactive: [1]; at 1.2 µM 23% | [1]; at 3.7 µM 29% | [1]; at 11.0 µM 24% | [1]; at 33.0 µM 43% | [2]; at 1.2 µM 5% | [2]; at 3.7 µM 17% | [2]; at 11.0 µM 22% | [2]; at 33.0 µM 33% | [3]; at 1.2 µM 3% | [3]; at 3.7 µM -19% | [3]; at 11.0 µM 9% | [3]; at 33.0 µM 65% | [4]; at 1.2 µM -10% | [4]; at 3.7 µM 11% | [4]; at 11.0 µM 16% | [4]; at 33.0 µM 30% | [5]; at 1.2 µM 2% | [5]; at 3.7 µM 21% | [5]; [17] 42% | [5]; at 11.0 µM 6% | [5]; at 33.0 µM 42% | [6]; at 1.2 µM 13% | [6]; at 3.7 µM -9% | [6]; [17] 40% | [6]; at 11.0 µM -14% | [6]; at 33.0 µM 12% | [7]; at 1.2 µM -8% | [7]; at 3.7 µM -5% | [7]; at 11.0 µM -30% | [7]; at 33.0 µM -16% | [8]; [17] -19% | [9]; at 1.2 µM 6% | [9]; at 3.7 µM 3% | [9]; at 11.0 µM 3% | [9]; at 33.0 µM 5% | [10]; [17] 58% | [11]; at 1.2 µM 13% | [11]; at 3.7 µM 11% | [11]; [17] 23% | [11]; at 11.0 µM -22% | [11]; at 33.0 µM 8% | [12]; at 1.2 µM -11% | [12]; at 3.7 µM -15% | [12]; at 11.0 µM -35% | [12]; at 33.0 µM -8% | [13]; at 1.2 µM -14% | [13]; at 3.7 µM -21% | [13]; at 11.0 µM -25% | [13]; at 33.0 µM 3% | [14]; at 1.2 µM 2% | [14]; at 3.7 µM 2% | [14]; at 11.0 µM 11% | [14]; at 33.0 µM 49% | [15]; [17] 47% | [15]; [18] 67% | [16]; at 1.2 µM -24% | [16]; at 3.7 µM -10% | [16]; at 11.0 µM -8% | [16]; at 33.0 µM 52%
active: [1]; at 100.0 µM 96% | [2]; at 100.0 µM 93% | [3]; at 100.0 µM 92% | [4]; at 100.0 µM 95% | [5]; [18] 71% | [5]; at 50.0 µM 87.6% | [5]; at 100.0 µM 93% | [6]; [18] 72% | [6]; at 50.0 µM 88.9% | [6]; at 100.0 µM 94% | [7]; at 100.0 µM 89% | [8]; [18] 89% | [8]; at 50.0 µM 87.8% | [9]; at 100.0 µM 94% | [10]; [18] 83% | [10]; at 50.0 µM 76.2% | [11]; [18] 81% | [11]; at 50.0 µM 88.2% | [11]; at 100.0 µM 93% | [12]; at 100.0 µM 93% | [13]; at 100.0 µM 92% | [14]; at 100.0 µM 94% | [15]; at 50.0 µM 85% | [16]; at 100.0 µM 93%
